PubChem BioAssay (Tox21)
Results filed as inconclusive are left out. Where a call stands in place of a potency, no number is given. A number with no mark means an inactive call. Calls of active or inactive are those of the source. Calls follow the shape of the full dose curve.

Target: Acetylcholinesterase (Homo sapiens) (UniProt P22303)
Experiment: Acetylcholinesterase (AChE) small molecule antagonists: colormetric cell-based qHTS assay (AID 1347395); also: nearly all actives have a fitted effect of over 30% in size
Settings: SH-SY5Y cells AChE activity, colorimetric (Ellman); series mostly up to 115 µM
Source text: National Center for Advancing Translational Sciences [NCATS]
Division of Preclinical Innovation [DPI]
U.S. Environmental Protection Agency [EPA]
National Institutes of Environmental Health Sciences [NIEHS]
National Toxicology Program [NTP]
U.S. Food and Drug Administration [FDA]
Acetylcholinesterase (AChE) is the primary cholinesterase in the body that hydrolyzes a key neurotransmitter, acetylcholine. Inhibition of AChE activity can lead to neurotoxicity. The known inhibitors include organophosphorous pesticides (OP), chemical warfare agents, drugs, and various phytochemicals.
A homogenous cell-based assay using the Amplite Colormetric acetylcholinesterase assay kit (AAT Bioquest, Sunnyvale, CA) was used to evaluate the chemicals in the Tox21 10K library that inhibit AChE activity. The assay uses 5, 5-dithiobis-(2-nitrobenzoic acid) (DTNB) to quantify the thiocholine produced from the hydrolysis of acetylthiocholine by AChE from the SH-SY5Y cells.
Tox21 Assay Protocol Summary:
For the cell-based AChE assay, 2,000 SH-SY5Y cells in 4 uL/well were dispensed into black, clear-bottom 1536-well plates using a Multidrop Combi dispenser (Thermo Scientific, MA). The assay plates were incubated overnight at 37 C to allow cells to attach to the wells, followed by the transfer of 23 nL of compound or DMSO (vehicle control) by a Pintool Station (Wako Automation, CA). The plates were incubated for 30 min at 37 C and 5% CO2, followed by the addition of 4 uL of detection cocktail solution (DTNB, acetylthiocholine) into each well using a Flying Reagent Dispenser (Beckman Coulter, CA) and then 90 min incubation at 37 C.
Potency is read from the fitted curve at half-maximal effect.

Acetylcholinesterase (Homo sapiens), sequence (P22303 whole entry, looked up): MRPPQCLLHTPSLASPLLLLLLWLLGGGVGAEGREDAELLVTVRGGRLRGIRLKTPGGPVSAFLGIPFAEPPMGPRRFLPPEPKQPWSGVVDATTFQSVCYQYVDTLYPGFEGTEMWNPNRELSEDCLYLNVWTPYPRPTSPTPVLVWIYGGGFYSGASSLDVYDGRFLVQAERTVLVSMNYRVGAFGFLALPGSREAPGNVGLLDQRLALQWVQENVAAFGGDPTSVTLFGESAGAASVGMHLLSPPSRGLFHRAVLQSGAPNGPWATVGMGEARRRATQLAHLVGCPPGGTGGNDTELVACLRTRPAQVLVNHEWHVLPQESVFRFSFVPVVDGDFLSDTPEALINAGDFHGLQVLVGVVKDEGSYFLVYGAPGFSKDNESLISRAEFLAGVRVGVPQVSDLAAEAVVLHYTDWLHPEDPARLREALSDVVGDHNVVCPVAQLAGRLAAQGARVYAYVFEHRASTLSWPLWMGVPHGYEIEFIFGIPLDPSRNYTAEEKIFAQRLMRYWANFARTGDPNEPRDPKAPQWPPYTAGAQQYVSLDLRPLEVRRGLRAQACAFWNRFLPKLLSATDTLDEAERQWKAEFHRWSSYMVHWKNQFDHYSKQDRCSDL

Row | Structure (SMILES) | Potency | activity, negative = inhibition
1 | Cc1nnc(SCC2=C(C(=O)O)N3C(=O)[C@@H](NC(=O)Cn4cnnn4)[C@H]3SC2)s1 | inactive | –
2 | CC1(C)O[C@@H]2C[C@H]3[C@@H]4CCC5=CC(=O)CC[C@]5(C)[C@@]4(F)[C@@H](O)C[C@]3(C)[C@]2(C(=O)CCl)O1 | inactive | –
3 | OCCCO | inactive | –
4 | N[C@@H](CSCCCO)C(=O)O | – | -1.97% [at 23.6 µM]
5 | OCCCS | inactive | –
6 | CCCCCCOC(=O)C(C)CC (stereo not given) | inactive | –
7 | c1ccc(CNCc2ccccc2)cc1 | inactive | –
8 | NCC1(Cc2noc(=O)[nH]2)CCCCC1 | inactive | –
9 | COc1c(C)c2c(c(O)c1C/C=C(\C)CCC(=O)O)C(=O)OC2 | inactive | –
10 | CNCc1cc(F)ccc1Oc1ccc(Cl)c(Cl)c1 | inactive | –
11 | Cc1ccc(S)cc1 | inactive | –
12 | CC(C)(O)c1ccccc1 | inactive | –
13 | COCCOCCOCCOCCOC | inactive | –
14 | O=C(O)c1cccc(Cl)n1 | inactive | –
15 | CC1COc2c(N3CCN(C)CC3)c(F)cc3c(=O)c(C(=O)O)cn1c23 (stereo not given) | inactive | –
16 | CCc1cc(SCc2sc(-c3ccc(C(F)(F)F)cc3)nc2CN2CCN(c3ccc(OC)cc3)CC2)ccc1OCC(=O)O | inactive | –
17 | CC(C)(C)c1ccc(N)cc1 | inactive | –
18 | CC1(C)S[C@@H]2[C@H](NC(=O)C(c3ccccc3)S(=O)(=O)O)C(=O)N2[C@H]1C(=O)O (stereo not given in full) | inactive | –
19 | COC(=O)CC(C(C)=O)C(=O)OC (stereo not given) | inactive | –
20 | C[C@@H]1C[C@H]2[C@@H]3C[C@H](F)C4=CC(=O)C(Cl)=C[C@]4(C)[C@@]3(F)[C@@H](O)C[C@]2(C)[C@@]1(O)C(=O)CO | inactive | –

Row | Structure (SMILES) | Potency | activity, negative = inhibition
21 | CC(=O)OC(C)C[N+](C)(C)C (stereo not given) | inactive | –
22 | NC(=O)c1ccc(N)cc1 | inactive | –
23 | CC(=O)Nc1ncc([N+](=O)[O-])s1 | inactive | –
24 | CCCC1CCOC(C)S1 (stereo not given) | inactive | –
25 | COc1cc(NC(C)CCCN)c2ncccc2c1 (stereo not given) | inactive | –
26 | SCCSCCS | inactive | –
27 | O=C(Nc1ccc(Cl)cc1)Nc1ccc(Cl)c(C(F)(F)F)c1 | inactive | –
28 | CC(C)(C)c1ccc(-c2ccc(C(C)(C)C)cc2)cc1 | inactive | –
29 | O=C1N(c2ccccc2)c2ccccc2C1(Cc1ccncc1)Cc1ccncc1 | inactive | –
30 | CC(=C(CCOC(=O)C(C)C)SSC(CCOC(=O)C(C)C)=C(C)N(C=O)Cc1cnc(C)nc1N)N(C=O)Cc1cnc(C)nc1N | inactive | –
31 | CCCCCCCCCCCCCCCCCCOS(=O)(=O)O | inactive | –
32 | OCC(CO)N[C@H]1C[C@](O)(CO)[C@@H](O)[C@H](O)[C@H]1O | inactive | –
33 | CCCCCCC(=O)OCC | inactive | –
34 | OC/C=C/CO | 35.5 µM (active) | –
35 | COc1cc(C(=O)NC2CCCNC2)cc(OC)c1OC (stereo not given) | inactive | –
36 | CC1(C)OC(=O)Nc2ccc(Br)cc21 | inactive | –
37 | CC(=O)OCCC(C)CC(C)(C)C (stereo not given) | inactive | –
38 | CC(C)(C)c1ccc(OCC2CO2)cc1 (stereo not given) | inactive | –
39 | OC[C@@H](O)[C@H](O)[C@@H](O)[C@@H](O)CO | inactive | –
40 | CC(=O)Oc1cc2c(s1)CCN(C(C(=O)C1CC1)c1ccccc1F)C2 (stereo not given) | inactive | –
